Results filed as inconclusive are left out. Calls of active or inactive are those of the source. How the source made its calls, unless noted: active means hit-call score of the fitted dose curve at least 0.9, where 1 is the maximum; inconclusive means response in the unintended direction; inactive means score below 0.9.
Experiments:
[1] = molecular target: Estrogen receptor beta (Homo sapiens) (UniProt Q92731); experiment: OT_ER_ERbERb_1440: Odyssey Thera (OT) 24-hour HEK293T Protein-Complementation Assay for Estrogen Receptor-beta/-beta Homodimer (AID 2283380);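 further: scored as signal increase over DMSO baseline for both agonists and antagonists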
Sequence of Estrogen receptor beta (Homo sapiens) (Q92731 whole entry, looked up, the tested form may be a part): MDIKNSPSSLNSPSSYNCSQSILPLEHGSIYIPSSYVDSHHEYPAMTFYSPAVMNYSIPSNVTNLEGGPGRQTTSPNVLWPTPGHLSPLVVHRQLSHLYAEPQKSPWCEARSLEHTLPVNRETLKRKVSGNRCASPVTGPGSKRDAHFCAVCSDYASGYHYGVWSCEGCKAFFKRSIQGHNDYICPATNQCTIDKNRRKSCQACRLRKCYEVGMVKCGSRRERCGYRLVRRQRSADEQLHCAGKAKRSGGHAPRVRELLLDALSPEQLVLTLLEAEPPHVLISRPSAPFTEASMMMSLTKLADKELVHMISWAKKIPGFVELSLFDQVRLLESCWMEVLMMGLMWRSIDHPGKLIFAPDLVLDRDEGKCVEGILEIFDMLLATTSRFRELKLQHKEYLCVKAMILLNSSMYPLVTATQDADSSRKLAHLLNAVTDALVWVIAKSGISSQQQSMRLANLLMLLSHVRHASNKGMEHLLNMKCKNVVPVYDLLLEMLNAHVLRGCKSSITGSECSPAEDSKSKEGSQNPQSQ
How it was run: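 HEK293T cells stably expressing ER beta LBD (aa 310-547) homodimer fragment-complementation reporter, dosed 24 h. Cells formaldehyde-fixed, Draq5-stained; gain in nuclear (agonist) or nuclear plus cytoplasmic (antagonist) fluorescence versus DMSO read by laser scanning cytometry.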

[2] = molecular target: Estrogen receptor (Homo sapiens) (UniProt P03372); experiment: OT_ERa_GFPERaERE_0480: Odyssey Thera (OT) 8-hour HeLa Transcription Induction Assay for Estrogen Receptor (AID 2283381; active means hit-call score of the fitted dose curve at least 0.9, where 1 is the maximum; inactive means score below 0.9)
Sequence of Estrogen receptor (Homo sapiens) (P03372 whole entry, looked up): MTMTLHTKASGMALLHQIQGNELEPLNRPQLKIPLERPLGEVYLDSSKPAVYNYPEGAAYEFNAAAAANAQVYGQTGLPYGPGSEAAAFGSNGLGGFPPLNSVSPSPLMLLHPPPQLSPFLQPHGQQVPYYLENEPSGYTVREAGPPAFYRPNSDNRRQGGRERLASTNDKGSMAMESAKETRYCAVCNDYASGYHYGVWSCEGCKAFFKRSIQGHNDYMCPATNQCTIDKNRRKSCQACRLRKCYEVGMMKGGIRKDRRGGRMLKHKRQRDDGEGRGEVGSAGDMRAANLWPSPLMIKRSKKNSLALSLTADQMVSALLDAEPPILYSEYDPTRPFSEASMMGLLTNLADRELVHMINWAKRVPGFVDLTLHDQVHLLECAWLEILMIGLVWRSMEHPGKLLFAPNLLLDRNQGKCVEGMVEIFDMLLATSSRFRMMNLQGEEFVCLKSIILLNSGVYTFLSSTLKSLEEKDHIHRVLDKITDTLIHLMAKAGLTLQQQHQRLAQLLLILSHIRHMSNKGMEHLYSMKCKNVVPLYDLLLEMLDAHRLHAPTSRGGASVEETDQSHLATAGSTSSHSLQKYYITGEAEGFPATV
How it was run: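 HeLa cells dosed with compound and imaged by fluorescence microscopy at 8 h; GFP induction from an ERE reporter quantified by high-content image analysis and fitted as gain of signal against DMSO baseline.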

[3] = molecular target: human Norepinephrine Transporter (NET), SLC6A2 (gene 6530) (UniProt P23975); experiment: NVS_TR_hNET: NovaScreen (NVS) Transporter Assay for human Norepinephrine Transporter (NET) (AID 2283377)
Sequence of human Norepinephrine Transporter (NET), SLC6A2 (gene 6530) (P23975 whole entry, looked up): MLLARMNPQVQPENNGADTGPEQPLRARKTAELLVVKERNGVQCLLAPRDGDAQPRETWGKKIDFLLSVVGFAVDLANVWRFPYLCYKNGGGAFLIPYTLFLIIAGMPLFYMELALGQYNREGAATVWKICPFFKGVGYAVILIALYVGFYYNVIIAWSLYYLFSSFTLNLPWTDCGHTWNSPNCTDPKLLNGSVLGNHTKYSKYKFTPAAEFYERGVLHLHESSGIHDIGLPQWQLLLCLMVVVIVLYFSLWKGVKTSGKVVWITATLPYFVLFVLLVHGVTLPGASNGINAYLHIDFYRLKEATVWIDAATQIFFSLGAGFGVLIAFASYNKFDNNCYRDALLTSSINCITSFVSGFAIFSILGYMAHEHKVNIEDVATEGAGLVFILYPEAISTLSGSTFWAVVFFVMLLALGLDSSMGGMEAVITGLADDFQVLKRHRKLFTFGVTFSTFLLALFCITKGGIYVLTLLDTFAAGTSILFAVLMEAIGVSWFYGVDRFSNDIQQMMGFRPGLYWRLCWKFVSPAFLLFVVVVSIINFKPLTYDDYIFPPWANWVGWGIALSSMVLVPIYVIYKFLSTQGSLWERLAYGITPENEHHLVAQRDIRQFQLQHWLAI
How it was run: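 Cell-free radioligand binding using CHO-derived membrane protein expressing human NET, read by filter scintillation counting 1 h after dosing; loss of signal vs DMSO. Initial duplicate screen at 25 uM, actives retested in concentration series.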

[4] = molecular target: mouse Estrogen Receptor alpha (Era), Esr1 (gene 13982) (UniProt P19785); experiment: NVS_NR_mERa: NovaScreen (NVS) Nuclear Receptor Binding Assay for mouse Estrogen Receptor alpha (Era) (AID 2283378);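 further: hit means loss of bound radioligand signal relative to DMSO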
Sequence of mouse Estrogen Receptor alpha (Era), Esr1 (gene 13982) (P19785 whole entry, looked up): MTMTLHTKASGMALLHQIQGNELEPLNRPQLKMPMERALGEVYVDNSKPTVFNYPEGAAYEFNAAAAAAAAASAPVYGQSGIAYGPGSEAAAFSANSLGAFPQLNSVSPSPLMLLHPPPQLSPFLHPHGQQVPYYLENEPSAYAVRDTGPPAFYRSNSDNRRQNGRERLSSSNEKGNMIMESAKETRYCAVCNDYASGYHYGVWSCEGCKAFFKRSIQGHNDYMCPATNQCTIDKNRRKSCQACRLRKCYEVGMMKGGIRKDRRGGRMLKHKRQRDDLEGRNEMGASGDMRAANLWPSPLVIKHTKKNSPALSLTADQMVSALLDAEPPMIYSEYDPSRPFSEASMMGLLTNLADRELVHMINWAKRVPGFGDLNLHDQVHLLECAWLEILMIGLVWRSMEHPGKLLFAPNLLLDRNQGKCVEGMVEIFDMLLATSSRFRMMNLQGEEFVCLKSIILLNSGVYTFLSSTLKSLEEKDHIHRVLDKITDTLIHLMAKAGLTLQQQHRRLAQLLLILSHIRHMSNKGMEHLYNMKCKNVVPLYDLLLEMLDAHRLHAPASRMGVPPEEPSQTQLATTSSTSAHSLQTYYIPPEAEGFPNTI
How it was run: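 Filter scintillation counts of bound radioligand, measured 18 h post-dose, gave the readout; decreased signal relative to DMSO controls indicated displacement from mouse Era. Primary screen ran in duplicate at 25 uM; active chemicals were retested across concentrations.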

[5] = molecular target: human Dopamine Transporter (DAT), SLC6A3 (gene 6531) (UniProt Q01959); experiment: NVS_TR_hDAT: NovaScreen (NVS) Transporter Assay for human Dopamine Transporter (DAT) (AID 2283374);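 further: activity means loss of bound radioligand signal relative to DMSO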
Sequence of human Dopamine Transporter (DAT), SLC6A3 (gene 6531) (Q01959 whole entry, looked up): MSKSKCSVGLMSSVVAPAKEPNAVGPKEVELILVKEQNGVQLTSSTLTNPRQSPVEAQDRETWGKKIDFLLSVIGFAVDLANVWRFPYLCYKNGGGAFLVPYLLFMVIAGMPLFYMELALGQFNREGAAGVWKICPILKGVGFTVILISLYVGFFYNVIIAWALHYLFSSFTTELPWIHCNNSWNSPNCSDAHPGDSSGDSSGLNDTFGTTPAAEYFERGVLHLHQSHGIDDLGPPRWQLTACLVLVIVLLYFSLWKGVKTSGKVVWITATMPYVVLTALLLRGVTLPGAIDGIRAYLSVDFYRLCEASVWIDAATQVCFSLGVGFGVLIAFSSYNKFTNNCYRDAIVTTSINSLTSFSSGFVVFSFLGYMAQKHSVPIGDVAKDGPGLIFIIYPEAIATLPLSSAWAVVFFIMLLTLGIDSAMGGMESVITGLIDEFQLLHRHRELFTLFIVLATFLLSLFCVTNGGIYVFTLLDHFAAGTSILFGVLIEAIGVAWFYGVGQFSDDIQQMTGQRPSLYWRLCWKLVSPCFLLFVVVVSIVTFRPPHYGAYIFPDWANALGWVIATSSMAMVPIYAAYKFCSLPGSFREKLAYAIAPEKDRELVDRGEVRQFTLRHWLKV
How it was run: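 Cell-free radioligand displacement binding at human DAT, 1 h after dosing, with filtration and scintillation counting. Primary screen in duplicate at 25 uM, actives then in concentration series. Loss of bound signal versus DMSO scored.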

[6] = molecular target: Agonist Androgen Response Element (ARE), AR (gene 367) (UniProt P10275); experiment: OT_AR_ARELUC_AG_1440: Odyssey Thera (OT) 24-hour CHO-K1 Luciferase Assay for Agonist Androgen Response Element (ARE) (AID 2283379)
Sequence of Agonist Androgen Response Element (ARE), AR (gene 367) (P10275 whole entry, looked up): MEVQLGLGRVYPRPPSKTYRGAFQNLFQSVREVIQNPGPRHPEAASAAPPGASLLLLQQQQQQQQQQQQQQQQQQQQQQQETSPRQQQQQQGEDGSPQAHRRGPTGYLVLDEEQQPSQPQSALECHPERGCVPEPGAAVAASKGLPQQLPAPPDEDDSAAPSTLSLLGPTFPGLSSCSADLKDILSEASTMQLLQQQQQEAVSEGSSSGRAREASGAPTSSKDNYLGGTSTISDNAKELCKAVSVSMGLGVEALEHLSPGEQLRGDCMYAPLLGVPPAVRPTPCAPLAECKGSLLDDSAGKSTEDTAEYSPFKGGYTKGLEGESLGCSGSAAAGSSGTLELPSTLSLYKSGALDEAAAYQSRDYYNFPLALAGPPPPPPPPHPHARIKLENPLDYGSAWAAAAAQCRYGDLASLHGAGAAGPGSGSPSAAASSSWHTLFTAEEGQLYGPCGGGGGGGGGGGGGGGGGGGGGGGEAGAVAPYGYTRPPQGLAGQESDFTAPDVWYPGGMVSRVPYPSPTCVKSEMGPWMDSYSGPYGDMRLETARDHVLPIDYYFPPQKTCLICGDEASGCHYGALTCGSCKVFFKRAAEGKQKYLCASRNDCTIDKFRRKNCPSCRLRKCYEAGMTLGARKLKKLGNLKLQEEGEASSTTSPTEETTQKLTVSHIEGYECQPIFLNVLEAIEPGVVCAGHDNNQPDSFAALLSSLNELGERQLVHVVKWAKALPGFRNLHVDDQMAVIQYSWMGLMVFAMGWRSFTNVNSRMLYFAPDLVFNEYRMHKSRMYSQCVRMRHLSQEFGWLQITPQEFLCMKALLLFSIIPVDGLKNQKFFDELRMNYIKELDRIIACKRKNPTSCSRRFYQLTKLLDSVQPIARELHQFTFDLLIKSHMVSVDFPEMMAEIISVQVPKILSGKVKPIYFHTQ
How it was run: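 CHO-K1 cells carrying an ARE-driven luciferase reporter were exposed to compounds for 24 h. Luminescence was then read after adding a D-luciferin/ATP mix, and activity was scored as a gain in signal over DMSO vehicle.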

In the case of `CN1C(=O)CC[C@H]1c1cccnc1`, the outcome [1] was “inactive”.
For `CCCCCCCCOc1ccc(C(=O)c2ccccc2)c(O)c1`, the outcome [2] was “inactive”.
With `Cc1cc2c(cc1C(F)(F)F)N(C(=O)Nc1ccc(Oc3cccnc3C)nc1)CC2` the outcome [1] was “inactive” and the outcome [2] was “inactive”.
In the case of `Clc1ccccc1C(c1ccccc1)(c1ccccc1)n1ccnc1`, the outcome [3] was “inactive”, the outcome [4] was “inactive” and the outcome [1] was “inactive”. For the same compound, the AC50 [2] was 79 µM (active).
In the case of `CO[C@H]1/C=C/O[C@@]2(C)Oc3c(C)c(O)c4c(O)c(c(/C=N/N5CCN(C)CC5)c(O)c4c3C2=O)NC(=O)/C(C)=C\C=C\[C@H](C)[C@H](O)[C@@H](C)[C@@H](O)[C@@H](C)[C@H](OC(C)=O)[C@@H]1C`, the outcome [1] was “inactive”.
In the case of `CC/C(=C(/CC)c1ccc(O)cc1)c1ccc(O)cc1`, the AC50 [5] was 16.2 µM (active) and the outcome [3] was “inactive”.
In the case of `Cc1occc1C(=O)Nc1ccc(C(=O)N2CCC(F)(F)/C(=C\C(=O)N3CCC(N4CCCCC4)CC3)c3ccccc32)cc1`, the outcome [6] was “inactive”, the outcome [1] was “inactive” and the outcome [2] was “inactive”.
For `CCCCOC(=O)CC(CC(=O)OCCCC)(OC(C)=O)C(=O)OCCCC`, the outcome [1] was “inactive”.
With `OC12N=C(c3ccccc3)SC1Cc1cc(Cl)ccc12` (configuration not stated) the outcome [1] was “inactive” and the outcome [2] was “inactive”.
